SMILES strings stand for the structures. Screen size: about 200,000 compounds; about 18,000 (9%) were called active. No stated cut-off is given here; in the data, active means inhibition above about 50%; inactive means the rest. The full list was thinned out, with actives kept by preference.

Among the data in PubChem BioAssay AID1063 (University of Pittsburgh Molecular Library Screening Center, 2008) are inhibition values, retold here.

The nature of this assay: antileishmanial activity against promastigotes – primary screen (AID 1063).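 Further: promastigotes grown with compound for 44 hours at 28 °C.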 As to conditions: Leishmania major promastigotes, resazurin fluorescence viability; at 10 µM; active compounds read high. On the technique in general: Resazurin is reduced to fluorescent resorufin, in cell work by metabolically active cells.
One may read the inhibition as the relative decrease from the control value, in per cent. On to `CCOc1cc(NC(=O)c2ccccn2)c(OCC)cc1NC(=O)c1ccc(OC)cc1`, for which the inhibition is -3.96% (inactive). With `COc1ccc(N2C(=O)/C(=C\c3ccco3)N=C2SCC(N)=O)cc1Cl` the figure was 51.5% (active). For `CCOc1ccc(C(c2c(C)[nH][nH]c2=O)c2c(C)[nH][nH]c2=O)cc1OCC`, the inhibition is 22.5% (inactive). Consider `CCSc1nc2c(c(=O)[nH]1)C(c1cccnc1)C(C(=O)OC(C)C)=C(C)N2` (stereo unspecified), for which the inhibition was 56% (active).

On to `CC(C)C(=O)Nc1cccc(NC(=S)NC(=O)C(c2ccccc2)c2ccccc2)c1`, for which the inhibition was 100% (active). With `Cc1ncn(C23CC4CC(CC(O)(C4)C2)C3)n1` the figure was -5.82% (inactive); with `COC(=O)CNC(=O)c1ccccc1[N+](=O)[O-]`, -1.1% (inactive).

For the molecule `O=C(Nc1ccc2c(c1)OCCO2)C(c1ccc(F)cc1)N1CCCCC1` (stereo unspecified), the inhibition is 58.5% (active).

Take `CCOC(=O)CSc1nc2c(sc(=S)n2CCc2ccccc2)c(=O)n1Cc1ccco1`: the inhibition was 50.2% (active). Regarding `Cc1cccc(C)c1NC(=O)C1(C)c2cccc[n+]2CC(=O)N1Cc1cccs1` (stereo unspecified), the inhibition was 13.1% (inactive). In the case of `CCOC(=O)Cn1c(=O)oc2cc(S(=O)(=O)N(C)Cc3ccco3)ccc21`, the inhibition was 98.7% (active). As to `CC1CC(C)CN(C(=O)CSc2ccsc2[N+](=O)[O-])C1` (stereo unspecified), the inhibition was 8.96% (inactive). In the case of `CC(C)C(=O)Nc1oc(-c2ccccc2)cc1C#N` it was 0.64% (inactive); in that of `CC(=O)NC1=NN(C(C)=O)C(C)(c2ccc(Cl)s2)S1` (stereo unspecified), 37.2% (inactive). Turning to `CN(C)c1ccc(C(=S)N2CCN(C(=S)Nc3ccc(Cl)cc3)CC2)cc1`, the inhibition was -3.85% (inactive).

On to `CCc1ccc(CN(C)C(=O)CCc2nnc(-c3ccc(-c4ccccc4)cc3)o2)nc1`, for which the inhibition is 25.8% (inactive). As for `O=C(NC1(C(F)(F)F)NC(=O)N(C2CCCCC2)C1=O)c1ccco1` (stereo unspecified), the inhibition is -0.8% (inactive). `Cc1cc(NC(=O)CSc2nc3ccccc3n2CC(C)C)no1`: the inhibition is 10.5% (inactive).

On to `CN1CCN(NC(=O)c2ccc(S(=O)(=O)N3CCCCCC3)cc2)CC1`, for which the inhibition was -0.39% (inactive). For the molecule `N#C/C(=C\c1ccc(N2CCOCC2)o1)C(=O)N1CCOCC1`, the inhibition is 39.9% (inactive). As to `CS(=O)(=O)n1nc(-c2ccccc2)nc1NCc1ccco1`, the inhibition is -5.02% (inactive).

As for `O=[N+]([O-])c1ccccc1OCCCCN1CCCCC1`, the inhibition is 82.4% (active).

For `Cc1cc(C(=O)OCC(=O)N2c3ccccc3NC(=O)C2(C)C)c(C)n1-c1ccccc1`, the inhibition was 21.6% (inactive). For `O=C(NCc1ccco1)C1CCCN(S(=O)(=O)c2ccccc2)C1` (stereo unspecified), the inhibition was -0.05% (inactive). As to `Cc1cccc(NC(=O)c2cccc(C(F)(F)F)c2)c1`, the inhibition is 13.2% (inactive). As to `COc1ccc([N+](=O)[O-])cc1NC(=O)CCc1ccccc1`, the inhibition is -3.05% (inactive). As for `CCN(CC)CCNCc1ccc(OCc2ccc(Cl)nc2)c(OC)c1`, the inhibition was -3.17% (inactive). In the case of `C=CCn1c(-c2sc(-c3ccccc3)nc2C)n[nH]c1=S` it was -5.29% (inactive); in that of `Cn1c(=O)cc(OCCCC(=O)N2CCN(Cc3ccc4c(c3)OCO4)CC2)c2ccccc21`, 11.9% (inactive). In the case of `O=C(COC(=O)c1ccc(O)cc1)Nc1nccs1` it was 3.69% (inactive).

In the case of `O=C1Nc2ccccc2C12Nc1ccccc1S2` (stereo unspecified), the inhibition was -4.59% (inactive). As to `CCCCn1c(N)c(N2CCOCC2)c(=O)n(CC(=O)NCCc2ccccc2)c1=O`, the inhibition is 1.59% (inactive). In the case of `C=CCn1c2ccccc2c2nnc(SCc3[nH]c(=O)[nH]c3C(=O)CCCCC(=O)OCC)nc21` it was 4.8% (inactive). On to `O=C(Cc1ccccc1)NC(=S)Nc1ccc(N2CCCCC2)cc1`, for which the inhibition was -9.12% (inactive).

As to `CCN(CC)CCOC(=O)c1ccc(NC(=O)CNC(=O)c2ccccc2)cc1`, the inhibition was -0.48% (inactive).

Turning to `CCOC(=O)c1sc(=NC(=O)/C=C/c2cccs2)n(C)c1C`, the inhibition is -7.45% (inactive). With `CCOc1cc(N2CCOCC2)c(OCC)cc1NC(=O)c1cc(C)nc2ccccc12` the figure was 6.2% (inactive); with `O=C1Nc2ccc([N+](=O)[O-])cc2C1=Nc1cccc(CO)c1`, 51% (active). For `O=C(O)CC(SCC(=O)Nc1ccc(Br)cc1)C(=O)O` (stereo unspecified), the inhibition was -3.9% (inactive). In the case of `Cc1cccc(-n2cc(CN3CCN(C(=O)c4ncn[nH]4)CC3)c(-c3cccc(F)c3)n2)c1` it was 89.9% (active). As to `CNC(=O)NC(=O)C(OC(=O)c1cccc(S(=O)(=O)N2CCCCC2)c1)c1ccccc1` (stereo unspecified), the inhibition was 63.2% (active).

`O=C(CNC(=O)c1cc(=O)[nH]c2ccccc12)Nc1ccc(F)c(F)c1`: the inhibition was 2% (inactive).

For the molecule `O=C(NNC(=O)c1ccc(Cl)cc1Cl)c1cccs1`, the inhibition was -10.1% (inactive). `COc1ccc(C)cc1Nc1nc(-c2c(C)[nH]c3ccccc23)cs1`: the inhibition was 97.8% (active).

Consider `Cc1nn(-c2ncc(C(F)(F)F)cc2Cl)c(=O)n1-c1ccccc1`, for which the inhibition was -12.9% (inactive).

`CC1(C)C(=O)Nc2ccccc2N1C(=O)COC(=O)Cn1cnc2ccccc2c1=O`: the inhibition is -3.68% (inactive). As to `O=C(O)/C=C/c1ccc(OCCCF)cc1`, the inhibition was -5.86% (inactive). For `CC1Cc2ccccc2N1C(=O)CSc1nnc(-c2ccc(S(=O)(=O)N3CCCC3)cc2)n1C` (stereo unspecified), the inhibition is 97.9% (active). Turning to `O=C(NCCCN1CCCCCC1)c1ccc(N2CCCC2=O)cc1`, the inhibition was 0.31% (inactive). For `COc1cc(OC)nc(S(C)(=O)=O)n1`, the inhibition is -0.01% (inactive). For `CCc1nccn1S(=O)(=O)c1cccc([N+](=O)[O-])c1`, the inhibition was 33.6% (inactive). `Cc1cccc(NC(=S)NCc2ccc3[nH]c4c(c3c2)CCCC4)c1`: the inhibition is 11.1% (inactive). For `Cc1ccc(-c2nn(-c3ccccc3)cc2/C=N/NC(=O)c2ccc3c(c2)OCO3)cc1`, the inhibition was 8.23% (inactive).

In the case of `Cc1ccc(-c2cn3cc([N+](=O)[O-])ccc3n2)cc1`, the inhibition is 6.77% (inactive). As to `Cc1nccn1CC(=O)N/N=C/c1ccc(O)c(O)c1`, the inhibition was -6.58% (inactive). Regarding `CCOc1ccc(Nc2oc(Cc3ccccc3)nc2C#N)cc1`, the inhibition is 99.7% (active). On to `COCCn1c(=O)[nH]c(=O)c2cc(C(=O)c3cc(OC)ccc3O)cnc21`, for which the inhibition was 0.78% (inactive).

For `CC1CN(S(=O)(=O)c2ccc(C(=O)Nc3sccc3C(N)=O)cc2)CC(C)O1` (stereo unspecified), the inhibition is 6.76% (inactive). As to `C/C=C/c1ccc(OCCCCN2CCC(C)CC2)c(OC)c1`, the inhibition is 95.6% (active). As to `Cc1ccccc1NS(=O)(=O)CCCCC(Cl)(Cl)Cl`, the inhibition is 5.47% (inactive).

For `O=C(CCC1CCCN(C(=O)Cc2ccc(F)cc2)C1)N1CCN(c2ccccn2)CC1` (stereo unspecified), the inhibition is 0.87% (inactive).

With `COc1ccc(CCNc2cc(C)nc3c(-c4ccc(Cl)cc4)c(C)nn23)cc1OC`, the inhibition is 76.3% (active).

Take `CC(C)OC(=O)CN1CCN(c2ccc(Cl)cc2)CC1`: the inhibition was -1.87% (inactive). As for `COc1cc2c(cc1O)[C@H](Cc1ccc(Oc3cc(C[C@@H]4NCCc5cc(OC)c(O)cc54)ccc3O)cc1)NCC2`, the inhibition was 2.59% (inactive). As for `CCCCCCCCc1c(O)nc(-n2[nH]c(C)c(CCO)c2=O)[nH]c1=O`, the inhibition was -4.27% (inactive).

On to `C/C(=N\Nc1nc(N2CCOCC2)nc(N2CCOCC2)n1)c1ccc([N+](=O)[O-])cc1`, for which the inhibition is 7.51% (inactive). In the case of `CCN=c1sc(C(=O)Nc2ccccc2)c(C)n1CC` it was -3.21% (inactive); in that of `CN(C)S(=O)(=O)c1ccc2oc(SCC(=O)Nc3ccccc3F)nc2c1`, 2.57% (inactive).

As for `COc1ccc(OC)c(Nc2nc(-c3ccc(O)c(O)c3)cs2)c1`, the inhibition is 20.7% (inactive).

With `CCc1ccc(CN(C)Cc2nc(Cc3ccccc3)no2)nc1`, the inhibition is 14% (inactive).

For the molecule `CCOC(=O)CNC(=O)N1c2ccccc2Sc2ccccc21`, the inhibition is 3.23% (inactive).

As to `Cn1nc(C(F)(F)F)c2cc(C(=O)N3CCOCC3)sc21`, the inhibition was -2.24% (inactive). With `O=c1oc(-c2ccco2)nc2sc3c(c12)CCCCC3`, the inhibition was -6.27% (inactive). As to `O=C(/C=C/c1ccccc1Cl)Nc1ccc(S(=O)(=O)Nc2ncccn2)cc1`, the inhibition is -5.22% (inactive). In the case of `CC(C)OC(=O)CN1C(=O)C(=O)c2ccccc21` it was 88% (active); in that of `Cc1cc(C)cc(OCC(=O)NCc2cc(C)nc3ccccc23)c1`, 36.5% (inactive); in that of `COCCSc1nnc(NC(=O)c2cc(OC)c(OC)cc2[N+](=O)[O-])s1`, -4.07% (inactive).

As to `COc1cccc(NC(=O)C(Sc2nnnn2C)c2ccccc2)c1` (stereo unspecified), the inhibition was 10.5% (inactive).

In the case of `O=C(NCc1ccccc1)C1=C[C@@H](c2ccc(C(F)(F)F)cc2)C[C@@H](OCc2ccc(CO)cc2)O1`, the inhibition is 87% (active). As to `COCCCNc1nc2c(-c3cccc(C(F)(F)F)c3)nnn2c2ccccc12`, the inhibition is 0.99% (inactive). On to `CC(=O)c1ccc(NC(=S)N(Cc2ccccc2)C(C)C2CC2)cc1` (stereo unspecified), for which the inhibition was 11.1% (inactive). For `CC[C@H]1CN2CCc3cc(OC)c(OC)cc3[C@@H]2C[C@@H]1C[C@H]1NCCc2cc(OC)c(OC)cc21`, the inhibition is 100% (active). In the case of `COc1cccc(NC(=O)CN2CCN(c3nc(-c4cccc(OC)c4)cs3)CC2)c1` it was 9.93% (inactive). Turning to `O=C(NC1CCCCC1)c1cc([N+](=O)[O-])ccc1N1CCOCC1`, the inhibition was -6.49% (inactive).

As to `CC(C)(C)NC(=O)NC(=O)COC(=O)Cc1c(F)cccc1Cl`, the inhibition was 2.42% (inactive). With `Cc1nnc(SCC(=O)N/N=C/c2cn(-c3ccccc3)nc2-c2ccc(F)cc2)n1-c1ccccc1`, the inhibition was -0.75% (inactive). Consider `CC1(C)CN=C(N2CCN(c3ncnc4sc5c(c34)CCCC5)CC2)S1`, for which the inhibition was 100% (active). With `Nc1cc(C(F)(F)F)ccc1N1CCOCC1` the figure was 0.97% (inactive); with `CCOC(=O)C1=NOC(Cn2cc(C(C)=O)c(=O)[nH]c2=O)C1` (stereo unspecified), 1.88% (inactive). In the case of `COc1cc(NS(=O)(=O)c2ccc(NC(=O)CN3C(=O)c4ccccc4C3=O)cc2)ncn1`, the inhibition was 4.83% (inactive). For the molecule `N#Cc1c(-c2ccc(Cl)cc2)c2c([nH]c1=S)CCCC2`, the inhibition is -2.73% (inactive). In the case of `CC(C)C(=O)NC(NC(=S)NC1CCS(=O)(=O)C1)C(Cl)(Cl)Cl` (stereo unspecified) it was -3.47% (inactive); in that of `CCOC(=O)c1sc(NC(=O)CSc2nc(O)c(Cc3ccccc3)c(=O)[nH]2)nc1C`, -5.06% (inactive); in that of `COc1cccc(NC(=O)Cn2c3ccccc3c3nc4n(c(=O)c32)CCS4)c1`, 1.79% (inactive). Consider `CCCCCCn1c(CN2CCCCC2)nc2c1c(=O)n(C)c(=O)n2C`, for which the inhibition was 6.89% (inactive).

In the case of `O=c1cc(CN2CCN(S(=O)(=O)/C=C/c3ccccc3)CC2)c2ccc(O)cc2o1`, the inhibition was 67.8% (active).
